Measured values as given in PubChem BioAssay (Tox21).
Where “and” joins values, the source holds several entries; their conditions need not be identical. Equal entries are not always repeated. Results filed as inconclusive are left out. Calls of active or inactive are those of the source. Unless noted, the call rests on the fitted dose curve; in most records, active means well fitted cell-killing curve with a large enough effect in the repeat runs; inconclusive means weak or mixed curves, or effect the other way; inactive means no such curve, though single readings can be large or run the other way.

System: not listed separately
Test: qHTS assay to identify small molecule antagonists of the farnesoid-X-receptor (FXR) signaling pathway - cell viability counter screen (AID 743221; active means well fitted cell-killing curve with a large enough effect in the repeat runs, not every such curve was filed as active; further: nearly all actives have a fitted effect of over 50% in size; further: potency means the concentration at half of the fitted maximal effect)
Settings: FXR-bla HEK293T viability, CellTiter-Glo luminescence, 16 h; series mostly up to 62.6 µM; activity change, negative = cytotoxicity: at the top concentration
Method in brief: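 In GeneBLAzer FXR-UAS-bla HEK 293T cells stimulated with 50 uM chenodeoxycholic acid (final), compounds acted for 16 h at 37 C. Viability was assessed afterwards by CellTiter-Glo luminescence.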
On the % scale 0 is the no-effect control and ±100 the full control effect.

SMILES	activity change, negative = cytotoxicity	Potency
c1ccc2c(c1)[nH]c1cnccc12	-7.94% (inactive)	–
CC(=O)C(Cl)(Cl)Cl	0.19% (inactive)	–
O=C(CCl)C(Cl)Cl	–	49.4 µM (active)
COC(=O)N(C(=O)N1CO[C@@]2(C(=O)OC)Cc3cc(Cl)ccc3C2=N1)c1ccc(OC(F)(F)F)cc1	2.63% (inactive)	–
CCOC(=O)C1(c2ccccc2)CCN(CCC(C#N)(c2ccccc2)c2ccccc2)CC1	-4.83% (inactive)	–
CCC[CH2][Sn]([CH2]CCC)([CH2]CCC)[O]C(=O)c1ccccc1	–	2.45 µM (active)
N#C/C=C/C#N	-0.339% [at 81.1 µM] (inactive)	–
CC(=O)/C=C/c1ccc2c(c1)OCO2	-1.46% [at 81.1 µM] (inactive)	–
CN(C)C1CSSSC1	35.3% (inactive)	–
C=CC(=O)OCC(COC(=O)C=C)(COC(=O)C=C)COC(=O)C=C	–	21.9 µM (active)
CC(C)[C@H](C(=O)O[C@H](C#N)c1cccc(Oc2ccccc2)c1)c1ccc(Cl)cc1	-14.5% (inactive)	–
CC(C)[C@H](C(=O)OC(C#N)c1cccc(Oc2ccccc2)c1)c1ccc(OC(F)F)cc1 (stereo partly specified)	3.44% (inactive)	–
[Hg+2].[I-].[I-]	–	3.89 µM (active)
CC(Cc1ccc(C(C)(C)C)cc1)CN1C[C@@H](C)O[C@@H](C)C1 (stereo partly specified)	-7.51% (inactive)	–
CCC(C)c1cc([N+](=O)[O-])cc([N+](=O)[O-])c1OC(=O)C=C(C)C (stereo unspecified)	-29.1% (inactive)	–
CC(C)Oc1cccc(NC(=O)c2ccccc2C(F)(F)F)c1	-14.6% (inactive)	–
CC[C@H]1C[C@@H]2C[C@H]3c4[nH]c5ccc(OC)cc5c4CCN(C2)[C@@H]13	-23.2% [at 81.1 µM] (inactive)	–
c1ccc(Nc2ccc3ccccc3c2)cc1	–	inactive
BrC(Br)C(Br)(Br)Br	-11.4% [at 81.1 µM] (inactive)	–
COc1cccc2c1C(=O)c1c(O)c3c(c(O)c1C2=O)C[C@@](O)(C(=O)CO)CC3OC1CC(N2CCOC(OC)C2)C(O)C(C)O1 (stereo partly specified)	4.18% (inactive)	–
O=[N+]([O-])c1ccc2ccc3cccc4ccc1c2c34	-7.17% (inactive)	–

Biological target: Vitamin D3 receptor (Homo sapiens) (UniProt P11473)
Test: qHTS assay to identify small molecule agonists of the vitamin D receptor (VDR) signaling pathway (AID 743222; calls by dose curve)
Settings: HEK293T VDR-UAS-bla, beta-lactamase FRET ratio, 16 h; series mostly up to 63.5 µM; activation: at the top concentration
Method in brief: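 VDR-bla cells, 2,000/well; 4 h preincubation 37C; cpd (DMSO) 16 h; LiveBLAzer B/G substrate 2 h RT; fluorescence intensity read.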

Chain of Vitamin D3 receptor (Homo sapiens) (P11473 whole entry, looked up): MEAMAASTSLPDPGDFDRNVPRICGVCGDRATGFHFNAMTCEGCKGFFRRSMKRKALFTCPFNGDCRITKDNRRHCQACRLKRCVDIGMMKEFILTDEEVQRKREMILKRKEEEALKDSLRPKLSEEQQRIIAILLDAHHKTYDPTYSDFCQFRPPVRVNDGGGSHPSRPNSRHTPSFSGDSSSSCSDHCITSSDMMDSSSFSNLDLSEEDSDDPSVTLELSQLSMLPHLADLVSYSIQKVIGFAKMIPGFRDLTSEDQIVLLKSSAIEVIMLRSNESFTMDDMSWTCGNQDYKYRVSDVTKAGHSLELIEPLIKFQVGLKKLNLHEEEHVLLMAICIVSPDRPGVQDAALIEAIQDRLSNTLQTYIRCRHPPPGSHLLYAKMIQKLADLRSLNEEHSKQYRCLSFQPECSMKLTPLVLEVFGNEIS

SMILES	activation	Potency
ClC1=C(Cl)C2(Cl)C3C(Cl)C(Cl)CC3C1(Cl)C2(Cl)Cl (stereo unspecified)	20.5% (inactive)	–
Clc1ccc(C(c2ccccc2Cl)C(Cl)(Cl)Cl)cc1 (stereo unspecified)	–	inactive
Nc1ccc(Sc2ccc(N)cc2)cc1	-1.34% [at 81.1 µM] (inactive)	–
CSCCCN=C=S	-4.5% (inactive)	–
CN(C)C1CSSSC1	-7.99% (inactive)	–
CC(C)[C@H](C(=O)OC(C#N)c1cccc(Oc2ccccc2)c1)c1ccc(OC(F)F)cc1 (stereo partly specified)	26.8% (inactive)	–
CC(C)Oc1cccc(NC(=O)c2ccccc2C(F)(F)F)c1	-3.7% (inactive)	–
BrC(Br)C(Br)(Br)Br	-18.7% [at 81.1 µM] (inactive)	–
O=[N+]([O-])c1ccc2ccc3cccc4ccc1c2c34	-6.64% (inactive)	–

Biological target: Vitamin D3 receptor (Homo sapiens) (UniProt P11473)
Test: qHTS assay to identify small molecule antagonists of the vitamin D receptor (VDR) signaling pathway (AID 743223; active means well fitted inhibition curve with a large enough effect in the signal ratio in the repeat runs, not every such curve was filed as active; the % refers to the signal ratio)
Settings: VDR-UAS-bla HEK293T, beta-lactamase FRET ratio, 16 h; series mostly up to 61 µM; activity change, negative = inhibition: at the top concentration
Method in brief: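 Agonist 1alpha,25-dihydroxyvitamin D3 (3 nM in well) was added with each compound to VDR-bla cells preincubated 4 h. Cells stood 16 h at 37C, then FRET substrate 2 h at room temperature; fluorescence intensity recorded.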

SMILES	Potency	activity change, negative = inhibition
Clc1ccc(C(c2ccccc2Cl)C(Cl)(Cl)Cl)cc1 (stereo unspecified)	inactive	–
COC(=O)N(C(=O)N1CO[C@@]2(C(=O)OC)Cc3cc(Cl)ccc3C2=N1)c1ccc(OC(F)(F)F)cc1	–	-17.8% (inactive)
N#C/C=C/C#N	–	-0.398% [at 78.8 µM] (inactive)
O=c1oc2ccccc2c(O)c1Cc1c(O)c2ccccc2oc1=O	–	-4.08% (inactive)
S=C=Nc1cccc2ccccc12	–	-13.2% (inactive)
O=[N+]([O-])c1ccc2ccc3cccc4ccc1c2c34	–	-0.258% (inactive)

System: not listed separately
Test: qHTS assay to identify small molecule agonists of the vitamin D receptor (VDR) signaling pathway - cell viability counter screen (AID 743224); further: nearly all actives have a fitted effect of over 50% in size; further: potency means the concentration at half of the fitted maximal effect
Settings: VDR-bla HEK293T viability, CellTiter-Glo luminescence, 16 h; series mostly up to 62.6 µM; activity change, negative = cytotoxicity: at the top concentration
Method in brief: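 Luminescence from CellTiter-Glo, read after 30 min at room temperature, reports viability of VDR-bla cells treated with compounds for 16 h at 37C in the wells used for the beta-lactamase FRET read.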

SMILES	activity change, negative = cytotoxicity	Potency
c1ccc2c(c1)[nH]c1cnccc12	1.16% (inactive)	–
ClC1=C(Cl)C2(Cl)C3C(Cl)C(Cl)CC3C1(Cl)C2(Cl)Cl (stereo unspecified)	–	24.5 µM (active) and 17.4 µM (active)
Clc1ccc(C(c2ccccc2Cl)C(Cl)(Cl)Cl)cc1 (stereo unspecified)	–	43.9 µM (active)
[Cd+2].[Cl-].[Cl-]	–	1.75 µM (active) and 1.23 µM (active)
COC(=O)N(C(=O)N1CO[C@@]2(C(=O)OC)Cc3cc(Cl)ccc3C2=N1)c1ccc(OC(F)(F)F)cc1	-3.76% (inactive)	–
CCOC(=O)C1(c2ccccc2)CCN(CCC(C#N)(c2ccccc2)c2ccccc2)CC1	-8.76% (inactive)	–
Nc1ccc(Sc2ccc(N)cc2)cc1	-6.82% [at 81.1 µM] (inactive)	–
CCC[CH2][Sn]([CH2]CCC)([CH2]CCC)[O]C(=O)c1ccccc1	–	0.692 µM (active)
N#C/C=C/C#N	-14.4% [at 81.1 µM] (inactive)	–
O=c1oc2ccccc2c(O)c1Cc1c(O)c2ccccc2oc1=O	-14.1% (inactive)	–
CC(=O)/C=C/c1ccc2c(c1)OCO2	-18.1% [at 81.1 µM] (inactive)	–
C[C@]12CC[C@@H]3c4ccc(OC(=O)N(CCCl)CCCl)cc4CC[C@H]3[C@@H]1CC[C@@H]2O	-7.5% (inactive)	–
CCCN(CCC)c1c([N+](=O)[O-])cc(S(N)(=O)=O)cc1[N+](=O)[O-]	–	52.2 µM (active)
O=C(CCl)Nc1ccccc1	–	24.5 µM (active)
S=C=Nc1cccc2ccccc12	–	54.4 µM (active)
CN(C)C1CSSSC1	-14.4% (inactive)	–
C=CC(=O)OCC(COC(=O)C=C)(COC(=O)C=C)COC(=O)C=C	–	7.76 µM (active)
CC(C)[C@H](C(=O)OC(C#N)c1cccc(Oc2ccccc2)c1)c1ccc(OC(F)F)cc1 (stereo partly specified)	-24.8% (inactive)	–
CC1CCC(C(C)C)C(OC(=O)c2ccccc2N)C1 (stereo unspecified)	–	34.2 µM (active)
[Hg+2].[I-].[I-]	–	1.55 µM (active)
CC(C)Oc1cccc(NC(=O)c2ccccc2C(F)(F)F)c1	-18.1% [at 81.1 µM] (inactive)	–
c1ccc(Nc2ccc3ccccc3c2)cc1	14.6% (inactive)	–
COc1cccc2c1C(=O)c1c(O)c3c(c(O)c1C2=O)C[C@@](O)(C(=O)CO)CC3OC1CC(N2CCOC(OC)C2)C(O)C(C)O1 (stereo partly specified)	-13.6% (inactive)	–
CC(C)(O)c1cnn2c(-c3ccc(F)c(-c4c(F)cccc4C#N)c3)cnc2n1	–	27.5 µM (active)
O=[N+]([O-])c1ccc2ccc3cccc4ccc1c2c34	3.79% (inactive)	–
